# rCAG RNA binder: binds r(CAG) RNA repeats | r(CAG) RNA repeat, TO-PRO-1 dye displacement fluorescence | inhibition, % at 3 µM | actives 1.3% (n = 370,000);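 active = inhibition above the plate cutoff, the mean of all test compounds on that plate plus 3 SD, cut at about 35% in these data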;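 note: 0% = DMSO alone and 100% = 100 µM mitoxantrone as full dye displacement; higher means more dye released from RNA so lower well fluorescence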
# FAS TE block: blocks the thioesterase domain of human fatty acid synthase. recombinant FAS-TE, OMFH fluorogenic substrate, fluorescence endpoint. inhibition, % at 15 µM. actives 0.67% (n = 360,000);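 active = compounds whose normalised, plate-corrected inhibition of enzyme fluorescence in the single-dose primary screen is 50% or more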;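 note: 0% = DMSO with enzyme and 100% = substrate without enzyme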
# Myeloid diff MLP: promotes myeloid progenitor differentiation. ER-HoxA9 myeloid progenitors, lysozyme-GFP differentiation, flow cytometry. calls only at 10 µM. actives 1% (n = 360,000);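 active = normalized GFP-positive differentiation at or above the plate's own cutoff, the solvent-only control mean plus 3 SD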;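 note: cells exposed to compound for four days before flow analysis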
# GRIN3A LBD mod: modulates the human NR3A ligand-binding domain; AID 1259313; NR3A LBD differential scanning fluorimetry, Tm shift; 0% = protein alone, 100% = glycine-bound protein; actives 2.5% (n = 340,000); Tm shift relative to glycine control, % at 25 µM;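 active = melting temperature shift of at least 10% of the positive control shift, at one fixed dose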
# MPTP block: blocks calcium-induced mitochondrial swelling; isolated mouse mitochondria, Ca2+ swelling absorbance, 30 min; inhibition, % at 10 µM; actives 1.4% (n = 360,000);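 active = inhibition of 50% or more, scaled per plate between neutral and stimulator controls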;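 note: 0% = DMSO wells given calcium and 100% = 1 mM EGTA wells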
# The depositor's hits bear a star; i = inactive; / = no result given; + = active, no number. Only some compounds are listed: those with a hit (about 5.7% of all), similar ones and a draw of the others.
SMILES,rCAG RNA binder,FAS TE block,Myeloid diff MLP,GRIN3A LBD mod,MPTP block
COc1cccc(NC(=O)CN(C)C(=O)c2oc3c(ccc4ccccc43)c2C)c1,4,20,i,17*,2
O=c1c2ccccc2nc2n1CCN2Cc1ccc(Cl)cc1,/,8,i,2,4
COc1cc(/C=N\NC(=O)c2ccc(-c3ccccc3)cc2)cc(OC)c1O,12,4,i,12*,-1
O=S(=O)(c1ccccc1F)n1c(CN2CCOCC2)nc2ccccc21,2,/,/,/,/
CCOc1ccccc1NC(=O)Nc1ccc2c(c1)OCO2,1,4,i,1,-2
CSc1nsc(/C=C/Nc2ccc(C)cc2)c1C#N,21,-16,+,0,1
O=C(N=Nc1c(O)[nH]c2ccccc12)c1cc(-c2cccs2)[nH]n1,15,9,i,22*,1
C[C@@H]1COc2cc(NCCO)ccc2S(=O)(=O)N1,3,/,/,/,/
Cn1c(=O)oc2cc(S(=O)(=O)NCC3CCCO3)ccc21 (stereo not given),-3,-25,+,0,0
Nc1c(C(=O)c2ccccc2)sc2nsc(SCCN3CCCC3)c12,-3,-12,+,3,6
CC(C)c1c(C(=O)N/N=C/c2ccc(OCc3ccccc3)cc2)nnn1-c1nonc1N,3,13,i,32*,1
O=C(CCN1C(=O)/C(=C/c2ccc(F)cc2)SC1=S)NCCCn1ccnc1,1,-9,i,2,2
CC1CCN(C(=S)Nc2ccc(SC(F)F)cc2)CC1,0,-3,i,-1,0
COc1ccc(NC(=O)c2nc3ccccc3s2)cc1,0,24,i,-23,0
COc1ccc(OCC(=O)Nc2ccc(N3CCCCC3)cc2)cc1,-7,-3,i,19*,0
O=S(=O)(NCCc1csc(-c2cccnc2)n1)c1ccc2c(c1)OCCO2,3,-8,+,-2,0
O=C(N/N=C/c1cccc([N+](=O)[O-])c1)c1cc(-c2ccc3c(c2)OCO3)n[nH]1,1,7,i,29*,6
CCCc1c(C(=O)N/N=C/c2cccc(OCc3ccc(F)cc3)c2)nnn1-c1nonc1N,1,10,i,35*,0
Cc1c(CC(=O)O)c(=O)oc2c(C)c3occ(-c4ccc(Br)cc4)c3cc12,7,26,i,-1,3
COC(=O)[C@@]12C[C@@H](CC(=O)N3CCC(c4ccccc4)CC3)C(=O)N(CCc3ccc(OC)c(OC)c3)C1=CCC(C)(C)C2,8,/,i,/,3
O=C1NC[C@H](CCCCN2CCN(Cc3ccccc3)C(=O)C2=O)N(CCC2CCCCC2)C1=O,0,-8,i,/,-3
CCOc1ccc(C2C(C#N)=C(N)SC(N)=C2C#N)cc1OCC,20,-66,+,-5,6
COc1ccc(/C=N/NC(=S)NCCc2ccccc2)cc1,3,30,i,-2,0
O=C(CCCN1C(=O)/C(=C/c2cccs2)SC1=S)Nc1cccc(O)c1,16,13,i,14*,0
Cc1cccc(C(=O)N/N=C/c2ccc[nH]2)c1,-1,-12,i,-1,-1
SMILES,rCAG RNA binder,FAS TE block,Myeloid diff MLP,GRIN3A LBD mod,MPTP block
CCCCN(C(=O)COC(=O)COc1c(C)cc(C)cc1C)c1c(N)n(CCC)c(=O)[nH]c1=O,-4,-5,i,32*,0
O=C(Nc1nc(Cc2ccccc2)c(Cc2ccccc2)n1Cc1ccccc1)c1ccccc1,8,/,/,/,/
CCC(c1nc2ccccc2[nH]1)n1c(C)nc2ccccc21 (stereo not given),2,/,/,/,/
Cc1nn(C)c(C(=O)Sc2cccc(Cl)c2)c1[N+](=O)[O-],-3,25,i,3,2
Cc1ccccc1N/N=C/c1ccc(C#N)cc1,4,26,i,18*,12
c1ccc(-c2nc(NCc3cccs3)c3ccccc3n2)cc1,8,28,i,18*,1
CC1=CC(C)C(COC(=O)CN2CCCCC2)C(C)C1 (stereo not given),-8,0,i,11*,3
O=C(Nc1ccc(F)cc1F)c1cc(-c2ccc(Cl)cc2)nc2ccccc12,4,/,/,/,/
O=C(Nc1ccc2nc(-c3ccco3)c(-c3ccco3)nc2c1)N1CCN(c2ccccn2)CC1,44*,5,i,-5,4
O=C(CSC1=NC2(CCCCC2)N=C1c1ccccc1)Nc1ccc2c(c1)OCCO2,4,13,+,-7,-3
O=C(CCN1C(=O)/C(=C\c2cccs2)SC1=S)Nc1ccccn1,10,-1,i,-9,0
O=C(Cc1nnc(NC(=O)Nc2ccccc2)s1)Nc1ccccc1,22,-4,i,12*,4
Cc1ccc(N(C)S(=O)(=O)c2ccc3c(c2)CC(C)N3C(=O)C2CC2)cc1 (stereo not given),-1,17,+,1,0
CCOC(=O)c1cc(C#N)c(Oc2ccccc2)nc1-c1ccccc1,-2,21,i,13*,5
CCOc1cccc(C=NNC(=O)C(=O)Nc2cccc(C(F)(F)F)c2)c1O,8,/,/,/,/
CN1CCN(S(=O)(=O)c2ccc(NC(=O)c3ccc(Br)s3)cc2)CC1,16,-2,i,29*,1
CC1(C)CC(NC(=O)COc2ccc3ccc(=O)oc3c2)CC(C)(C)N1,3,-5,i,3,-1
O=S(=O)(Nc1ccc(O)c(NS(=O)(=O)c2ccccc2)c1)c1ccccc1,4,-7,i,3,2
Cc1ccc(NS(=O)(=O)c2ccc(NC(=O)c3ccc(-c4ccccc4)cc3)cc2)c(C)c1,6,1,i,10*,0
COCCCNC(=O)C[C@H]1C[C@@]2(C(=O)OC)C(=C[C@H](C3CCCC3)O[C@@H]2C)N(Cc2ccco2)C1=O,-1,/,/,/,/
Cc1cc(Br)c(OCc2ccc(C(=O)N/N=C3\CC4CC=CC34)cc2)c(Br)c1 (stereo not given),5,12,i,12*,3
CN(CC(=O)Nc1ccc(F)cc1)C(=O)c1cn(-c2ccccc2)nc1-c1cccs1,5,17,i,24*,0
COc1ccc(OC)c(NC(=O)c2ccc3c(=O)n(CCc4ccccc4)c(=S)[nH]c3c2)c1,4,-6,i,15*,12
CCc1ccc2c(Cl)c(C(=O)N/N=C/c3c[nH]c4ccccc34)sc2c1,33,27,i,24*,5
O=C(N[C@@H]1C[C@@H]2O[C@@H](CO)CC[C@@H]2O[C@@H]1CCc1ccc(-c2cccnc2)cc1)c1cccc(F)c1,4,/,/,/,/
O=C(CC1C=Cc2ccccc2N1C(=O)c1ccccc1)c1ccccc1 (stereo not given),-6,22,i,10*,0
CC(NC(=O)COC(=O)Cc1ccc(-c2ccccc2)cc1)c1ccccc1 (stereo not given),4,26,i,-4,1
COc1cc(NC(=O)N[C@@H](CCSC)C(=O)O)cc(OC)c1,2,-3,i,0,0
O=C(NCCc1ccccc1)c1ccc([N+](=O)[O-])cc1,1,16,i,0,-1
